# From PubChem BioAssay (EPA / NIEHS)
# Results filed as inconclusive are left out. Calls of active or inactive are those of the source. How the source made its calls: active means hit-call score of the fitted dose curve at least 0.9, where 1 is the maximum; inconclusive means response in the unintended direction; inactive means score below 0.9.
# Experiments:
# [1] = molecular target: human Serotonin Transporter (SERT), SLC6A4 (gene 6532) (UniProt P31645); experiment: NVS_TR_hSERT: NovaScreen (NVS) Transporter Assay for human Serotonin Transporter (SERT) (AID 2283372)
# Method in brief: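 Human platelet membrane preparation; displacement of radioligand from serotonin transporter measured after 1 h by filtration and scintillation counting. Single 25 uM duplicate screen, then concentration series for actives, with DMSO as negative baseline.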
# [2] = molecular target: Peroxisome proliferator-activated receptor gamma (Homo sapiens) (UniProt P37231); experiment: NVS_NR_hPPARg: NovaScreen (NVS) Nuclear Receptor Binding Assay for human Peroxisome Proliferator-activated Receptor gamma (PPARg) (AID 2283370)
# Method in brief: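 Chemicals were tested first in duplicate at 25 uM, then in concentration series if active. Binding to cell-free PPARg protein was measured by fluorescence polarization after 2 h, with loss of signal scored against DMSO.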
# [3] = molecular target: guinea pig Sigma Receptor, Non-selective Binding, SIGMAR1 (gene 100135589) (UniProt Q60492); experiment: NVS_OR_gSIGMA_NonSelective: NovaScreen (NVS) Nuclear Receptor Binding Assay for guinea pig Sigma Receptor, Non-selective Binding (AID 2283367)
# Method in brief: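 Test chemicals were screened in duplicate at 25 uM, then in concentration series if active, against radioligand binding to guinea pig brain membranes; filtration and scintillation counting at 1 h measured remaining bound ligand.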
# [4] = molecular target: human Adenosine Transporter (Adot), SLC29A1 (gene 2030) (UniProt Q99808); experiment: NVS_TR_hAdoT: NovaScreen (NVS) Transporter Assay for human Adenosine Transporter (Adot) (AID 2283368)
# Method in brief: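 Binding displacement on U937 extracted protein, read 1 h post-dose by filtration and scintillation counting. Primary duplicate test at 25 uM, then singleton concentration series with 50 uM top; DMSO baseline.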
# [5] = test system: guinea pig Dopamine Transporter (DAT), gene 100714898; experiment: NVS_TR_gDAT: NovaScreen (NVS) Transporter Assay for guinea pig Dopamine Transporter (DAT) (AID 2283369);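 further: active compounds lower bound radioligand signal relative to DMSO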
# Method in brief: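 Scintillation counts of filter-retained radioligand report binding to guinea pig striatal membranes after 2 h. Activity scored as signal loss relative to DMSO, first at 25 uM in duplicate, then in concentration series to 50 uM.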
# [6] = test system: rat Norepinephrine Transporter (NET), gene 83511; experiment: NVS_TR_rNET: NovaScreen (NVS) Transporter Assay for rat Norepinephrine Transporter (NET) (AID 2283373)
# Method in brief: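 Competitive radioligand displacement at the rat NET using forebrain membrane preparations, 1 h incubation, filter-based scintillation readout. Primary testing in duplicate at a single 25 uM concentration; confirmed actives retested across concentrations.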
# [7] = molecular target: rat Serotonin Transporter (SERT), Slc6a4 (gene 25553) (UniProt P31652); experiment: NVS_TR_rSERT: NovaScreen (NVS) Transporter Assay for rat Serotonin Transporter (SERT) (AID 2283375)
# Method in brief: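 Filtration-based radiodetection quantified loss of specific radioligand binding in rat forebrain membranes after 1 hour of chemical exposure, relative to DMSO. Chemicals were first tested in duplicate at 25 uM.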
# Sequence of rat Serotonin Transporter (SERT), Slc6a4 (gene 25553) (P31652 whole entry, looked up): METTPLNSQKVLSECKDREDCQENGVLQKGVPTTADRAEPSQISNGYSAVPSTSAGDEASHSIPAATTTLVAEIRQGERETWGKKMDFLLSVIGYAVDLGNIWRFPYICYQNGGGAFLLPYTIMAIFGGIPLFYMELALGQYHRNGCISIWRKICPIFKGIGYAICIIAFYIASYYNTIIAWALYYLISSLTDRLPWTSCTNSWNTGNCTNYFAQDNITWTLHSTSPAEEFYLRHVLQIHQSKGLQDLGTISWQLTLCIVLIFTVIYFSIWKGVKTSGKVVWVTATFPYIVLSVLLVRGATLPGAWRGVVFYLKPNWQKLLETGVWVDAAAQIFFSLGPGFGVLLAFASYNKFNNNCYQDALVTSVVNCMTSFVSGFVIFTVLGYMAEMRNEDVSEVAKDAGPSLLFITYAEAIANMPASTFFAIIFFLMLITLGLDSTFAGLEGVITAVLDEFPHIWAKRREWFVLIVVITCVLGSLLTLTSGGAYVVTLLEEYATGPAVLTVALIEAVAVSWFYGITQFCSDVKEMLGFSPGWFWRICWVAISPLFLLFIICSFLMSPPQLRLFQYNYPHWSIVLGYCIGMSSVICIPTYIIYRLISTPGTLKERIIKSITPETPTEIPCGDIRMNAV
# Sequence of human Serotonin Transporter (SERT), SLC6A4 (gene 6532) (P31645 whole entry, looked up): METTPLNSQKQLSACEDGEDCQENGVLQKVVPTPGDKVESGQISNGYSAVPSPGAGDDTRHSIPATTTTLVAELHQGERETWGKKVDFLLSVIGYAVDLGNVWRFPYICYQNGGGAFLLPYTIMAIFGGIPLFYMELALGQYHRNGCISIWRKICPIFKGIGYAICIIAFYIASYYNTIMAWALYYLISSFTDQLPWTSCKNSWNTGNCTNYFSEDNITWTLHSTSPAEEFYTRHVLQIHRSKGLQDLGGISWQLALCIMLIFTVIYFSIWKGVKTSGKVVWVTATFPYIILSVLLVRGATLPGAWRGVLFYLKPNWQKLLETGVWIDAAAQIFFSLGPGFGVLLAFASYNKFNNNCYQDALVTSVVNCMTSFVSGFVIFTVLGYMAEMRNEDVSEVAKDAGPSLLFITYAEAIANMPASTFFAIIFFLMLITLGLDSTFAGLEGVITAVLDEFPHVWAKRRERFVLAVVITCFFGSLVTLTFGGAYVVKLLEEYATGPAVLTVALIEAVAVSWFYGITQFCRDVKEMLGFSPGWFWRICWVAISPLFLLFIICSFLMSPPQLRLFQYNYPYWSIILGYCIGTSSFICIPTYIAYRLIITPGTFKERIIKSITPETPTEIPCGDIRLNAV
# Sequence of Peroxisome proliferator-activated receptor gamma (Homo sapiens) (P37231 whole entry, looked up): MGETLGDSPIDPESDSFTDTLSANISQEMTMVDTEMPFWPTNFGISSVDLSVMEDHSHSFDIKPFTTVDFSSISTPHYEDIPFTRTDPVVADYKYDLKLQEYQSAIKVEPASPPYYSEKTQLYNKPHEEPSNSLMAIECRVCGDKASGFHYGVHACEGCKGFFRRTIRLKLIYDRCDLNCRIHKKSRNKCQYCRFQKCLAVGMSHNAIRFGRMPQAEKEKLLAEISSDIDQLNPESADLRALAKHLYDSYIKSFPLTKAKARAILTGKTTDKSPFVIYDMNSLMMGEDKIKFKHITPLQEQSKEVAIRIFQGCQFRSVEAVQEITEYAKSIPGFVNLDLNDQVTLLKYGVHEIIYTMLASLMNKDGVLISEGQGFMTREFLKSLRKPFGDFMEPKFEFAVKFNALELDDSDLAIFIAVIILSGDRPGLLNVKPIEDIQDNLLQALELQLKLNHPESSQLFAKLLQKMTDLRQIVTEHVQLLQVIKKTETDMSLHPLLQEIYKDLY
# Sequence of guinea pig Sigma Receptor, Non-selective Binding, SIGMAR1 (gene 100135589) (Q60492 whole entry, looked up): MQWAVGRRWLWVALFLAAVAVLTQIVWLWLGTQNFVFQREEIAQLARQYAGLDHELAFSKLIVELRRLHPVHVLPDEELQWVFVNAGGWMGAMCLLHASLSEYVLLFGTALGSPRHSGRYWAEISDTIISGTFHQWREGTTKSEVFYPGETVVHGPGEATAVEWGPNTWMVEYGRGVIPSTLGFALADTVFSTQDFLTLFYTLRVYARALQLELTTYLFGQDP
# Sequence of human Adenosine Transporter (Adot), SLC29A1 (gene 2030) (Q99808 whole entry, looked up): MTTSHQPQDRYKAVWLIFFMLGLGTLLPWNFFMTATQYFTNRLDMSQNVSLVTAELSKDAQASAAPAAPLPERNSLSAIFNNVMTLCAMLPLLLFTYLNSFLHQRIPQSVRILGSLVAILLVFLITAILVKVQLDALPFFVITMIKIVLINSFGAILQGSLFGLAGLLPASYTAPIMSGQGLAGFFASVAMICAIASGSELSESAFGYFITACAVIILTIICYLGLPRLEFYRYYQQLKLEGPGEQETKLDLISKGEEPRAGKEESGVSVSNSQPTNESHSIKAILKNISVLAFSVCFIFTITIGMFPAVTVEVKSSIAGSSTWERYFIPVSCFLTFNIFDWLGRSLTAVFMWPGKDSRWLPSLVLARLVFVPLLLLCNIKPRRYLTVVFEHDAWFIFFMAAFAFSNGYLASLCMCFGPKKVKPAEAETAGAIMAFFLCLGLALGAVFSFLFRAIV
structure (smiles),measurement,setting,value
COc1ccc(OC(F)(F)F)cc1CN[C@H]1CCCN[C@H]1c1ccccc1,AC50,[1],12.5 µM (active)
CC(C)NCC(O)c1ccc(O)c(O)c1 (stereo unspecified),AC50,[2],9.71 µM (active)
C/C=C/C=C/C(=O)O,outcome,[2],inactive
same,outcome,[1],inactive
CCC(C)N(C)C(=O)c1cc2ccccc2c(-c2ccccc2Cl)n1 (stereo unspecified),AC50,[3],6.44 µM (active)
same,AC50,[2],5.15 µM (active)
CCCCCCC(CCCCCCCCCCC(=O)OCC(COC(C)=O)OC(C)=O)OC(C)=O (stereo unspecified),outcome,[2],inactive
CCCCC(CC)CO (stereo unspecified),AC50,[2],0.00905 µM (active)
O=C(NS(=O)(=O)/C=C/c1cccs1)c1ccc(F)cc1Br,AC50,[2],40.7 µM (active)
C=CCc1ccc(OC)c(OC)c1,outcome,[2],inactive
O=C1O[C@H]([C@H](O)CO)C(O)=C1O,outcome,[2],inactive
COC(=O)[C@H]1[C@H]2C[C@@H]3c4[nH]c5cc(OC)ccc5c4CCN3C[C@H]2C[C@@H](OC(=O)c2cc(OC)c(OC)c(OC)c2)[C@@H]1OC,AC50,[4],6.6 µM (active)
CC(N)=O,AC50,[2],4.98 µM (active)
Oc1ccccc1O,AC50,[2],0.00229 µM (active)
OCC(O)CO,AC50,[2],0.00229 µM (active)
Oc1ccc(O)cc1,outcome,[2],inactive
CN(C)CCCN1c2ccccc2Sc2ccc(Cl)cc21,AC50,[3],2.11 µM (active)
same,AC50,[5],8.84 µM (active)
same,AC50,[6],0.0781 µM (active)
same,AC50,[7],2.55 µM (active)
CC(COCC(C)OC(=O)c1ccccc1)OC(=O)c1ccccc1 (stereo unspecified),outcome,[5],inactive
CCOCCOCCO,outcome,[2],inactive
CC(C)(O)c1ccc(CNC(=O)c2cccnc2Oc2ccc(F)cc2)cc1,AC50,[4],34.7 µM (active)
CO[C@@H]1COCC[C@@H]1N[C@@H]1CC[C@@](C(=O)N2CCc3ncc(C(F)(F)F)cc3C2)(C(C)C)C1,AC50,[3],1.94 µM (active)
same,AC50,[2],15.8 µM (active)
NC(=Nc1ccccc1)Nc1ccccc1,AC50,[3],0.646 µM (active)
same,outcome,[6],inactive
NC1CCCCC1,outcome,[2],inactive
O=C(O)CC(O)(CC(=O)O)C(=O)O,outcome,[2],inactive
CN(C)C(=O)NC1(c2ccccc2)CCN(CCC[C@]2(c3ccc(Cl)c(Cl)c3)CCCN(C(=O)c3ccccc3)C2)CC1,AC50,[5],0.596 µM (active)
same,AC50,[6],3.55 µM (active)
O=C(N[C@@H](c1ccccc1)[C@@H]1CCCCN1)c1cccc(C(F)(F)F)c1Cl,AC50,[5],25 µM (active)
same,AC50,[1],9.57 µM (active)
same,AC50,[7],7.98 µM (active)
Cn1cnc2c1c(=O)[nH]c(=O)n2C,outcome,[3],inactive
same,AC50,[5],10.5 µM (active)
same,outcome,[2],inactive
same,AC50,[7],2.36 µM (active)
Cc1cc(SC2=C(O)C[C@@](CCc3ccc(N)cc3)(C(C)C)OC2=O)c(C(C)(C)C)cc1CO,outcome,[3],inactive
same,outcome,[5],inactive
same,outcome,[7],inactive
